Test results: PubChem BioAssay (NCI)
Compounds without any hit were thinned out: in the full panel of roughly 83,000, 20% have a hit.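 Interpretation: 100, growth as untreated; towards 0, rising growth inhibition; 0, no net growth; 0 to -100, cell death. Compounds scoring below 10 were considered active.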 Unmarked numbers belong to inactive results. Activity calls are given as the source filed them.

Key:
Assay in all cases: NCI-60 one-dose screen, 48 h (100 = growth as untreated, 0 = no growth, -100 = all killed)
Settings in all cases: 10 µM unless noted
T-47D breast = test system: T-47D breast
BT-549 breast = test system: BT-549 breast
MDA-MB-435 melanoma = test system: MDA-MB-435 melanoma
SW-620 colon = test system: SW-620 colon
MCF7 breast = test system: MCF7 breast
HCT-116 colon = test system: HCT-116 colon
HCC-2998 colon = test system: HCC-2998 colon
KM12 colon = test system: KM12 colon

Structure (SMILES) | growth (T-47D breast) | growth (BT-549 breast) | growth (MDA-MB-435 melanoma) | growth (SW-620 colon) | growth (MCF7 breast) | growth (HCT-116 colon) | growth (HCC-2998 colon) | growth (KM12 colon)
Cc1ccccc1-c1cc(Cc2ccc(F)cc2)c(=O)[nH]n1 | 99% | 106% | 119% | 102% | 97.9% | 78.4% | 119% | 123%
Cc1ccccc1CNc1ccc(N2CCOCC2)cc1 | 106% | 102% | 102% | 98% | 102% | 104% | 105% | 100%
COc1ccc(C(O)c2cc3c(N)c(C(=O)Nc4ccccc4)sc3nc2C)cc1 (stereo not drawn) | 51.7% | 31.6% | -15.1% (active) | 19.3% | 13.4% | 6.95% (active) | 9.2% (active) | 3.05% (active)
[O-][n+]1ccccc1CCN(O)CCc1cccc[n+]1[O-] | 100% | 101% | 105% | 102% | 102% | 94.7% | 109% | 104%
CCOC(=O)C1CC(=O)c2cc(OC)c(OC)cc2C1 (stereo not drawn) | 115% | 123% | 114% | 111% | 95.7% | 95.5% | 101% | 103%
CC(C)Sc1nc(NN)c(C#N)c(-c2ccccc2)n1 | 90.4% | 79.3% | 103% | 94.9% | 90.9% | 87.9% | 100% | 101%
CC1NC(=S)NC(=O)/C1=C/c1cc(=O)oc2c1ccc1ccccc12 (stereo not drawn) | 93.4% | 87.7% | 105% | 95.5% | 89.9% | 91.8% | 105% | 99.6%
COc1ccc(C2=NN(C(C)=O)C(c3cn(Cc4ccc(Cl)cc4)c4ccccc34)C2)cc1 (stereo not drawn) | 51.8% | 97.1% | 96.5% | 98.2% | 84.5% | 86.3% | 95.5% | 86.4%
O=C(O)c1ccc[n+](CC(=O)N2CCN(c3cc4c(cc3F)c(=O)c(C(=O)O)cn4C3CC3)CC2)c1 | 85.9% | 75.1% | 67.4% | -3.29% (active) | 50.9% | 23.9% | 111% | 92.2%
NC(=O)c1cccc(-c2cc(C(N)=O)ccc2Cl)c1 | 33.9% | 57.9% | -27.6% (active) | 21.1% | 23.5% | 25.4% | 57.7% | 30.8%
Cc1c2c(cc[n+]1Cc1ccccc1)c1ccc(OCc3ccccc3)cc1n2Cc1ccccc1 | -4.02% (active) | -90.4% (active) | -93.8% (active) | -88.1% (active) | -23.1% (active) | -95.6% (active) | -81.8% (active) | -98.4% (active)
Nc1c(C(=O)Nc2ccc(Cl)cc2)cc(-c2nc3ccccc3s2)c(=O)n1NS(=O)(=O)c1ccc(Cl)cc1 | 92.9% | 122% | 99.8% | 96.9% | 84.2% | 98.6% | 107% | 99%
C#CC(=O)Nc1cccc2c1cc(C)n2-c1nc2c(c(NCc3ccccc3)n1)CCCC2 | -41.4% (active) | -47.3% (active) | -81.4% (active) | -59.3% (active) | -39.8% (active) | -70.3% (active) | -89.9% (active) | -27.6% (active)
CC(=O)NCCCS(=O)(=O)O | 102% | 110% | 99.9% | 90.9% | 101% | 98.5% | 102% | 102%
NC(=O)c1ccc[n+](CC(=O)N2CCN(c3cc4c(cc3F)c(=O)c(C(=O)O)cn4C3CC3)CC2)c1 | 99.1% | 87.3% | 75.2% | 6.58% (active) | 62.4% | 37.1% | 115% | 90.1%
CCCCCCOc1ccc(/C=N/Nc2cc(C)nc3ccc(Br)cc23)cc1 | -11% (active) | 106% | -87.7% (active) | -72.5% (active) | -67% (active) | -66.4% (active) | -94.5% (active) | -84.7% (active)
